TIM10 inh = growth inhibitors of isogenic TIM10 control yeast, primary screen, counter-screen for tim10-1 yeast inhibitor project, luminescence, uHTS; S. cerevisiae TIM10 strain growth, BacTiter-Glo luminescence, 24 h; inhibition, % at 10 µM; hit rate 1.4% among 330,000; AID 463195, 2010;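 active = inhibition of 40% or more at the single tested concentration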;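 note: wild-type TIM10 isogenic control strain grown at permissive 25 °C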
tim23-1 inh = growth inhibitors of tim23-1 mutant yeast, primary screen, luminescence, uHTS; inhibition, % at 20 µM; hit rate 1.3% among 330,000; S. cerevisiae tim23-1 growth, BacTiter-Glo luminescence, 24 h;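 active = growth inhibition of the mutant yeast at or above 50%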;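 note: temperature-sensitive mutant grown at 25 °C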
NALP3 yeast inh = NALP3 inflammasome inhibitors in reconstituted yeast, primary screen, luminescence, uHTS; Yeast reconstituted NLRP3/ASC/caspase-1, beta-gal luminescence, 24 h; inhibition, % at 10 µM; hit rate 0.39% among 330,000;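 active = inhibition of 50% or more; inactive = inhibition below 50%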
tim10-1 inh = growth inhibitors of tim10-1 mutant yeast, primary screen, luminescence, uHTS. S. cerevisiae tim10-1 ts strain growth, BacTiter-Glo, 24 h. inhibition, % at 20 µM. hit rate 2.2% among 330,000;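 active = inhibition of at least 40%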;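 note: mutant grown at 25 °C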
SKKanGAS inh = S. pyogenes SKKanGAS growth inhibitors in kanamycin, primary screen, streptokinase expression inhibitor project, SKKanGAS strain, BacTiter-Glo luminescence; 6 h; inhibition, % at 7.5 µM; hit rate 1.3% among 300,000; AID 1662, 2009;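 active = mean replicate score, as percent of positive control median, at least 50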;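 note: strain carries kanamycin resistance gene driven by streptokinase promoter and grows in 40 µg/ml kanamycin; loss of luminescence reflects streptokinase promoter inhibition or plain growth inhibition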
PfHsp90 yeast 2 = growth inhibition of PfHsp90-expressing yeast, primary screen, antimalarial PfHsp90 inhibitor project, S. cerevisiae, BacTiter-Glo luminescence, single point, set 2 | inhibition, % at 9.4 µM | BacTiter-Glo ATP, 48 h; yeast lacking PDR1 and PDR3 efflux regulators | hit rate 0.32% among 310,000 | AID 504621, 2011;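 active = every replicate shows inhibition above about 80%, whatever the replicate mean, limit read from the data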
tim23-1 confirm = tim23-1 mutant yeast growth inhibitors, confirmation, luminescence, single concentration; hit rate 83% among 4,400; inhibition, % at 20 µM; S. cerevisiae tim23-1 growth, BacTiter-Glo luminescence, 24 h; shares compounds with tim23-1 inh; AID 463218, 2010;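 active = inhibition above about 39% in either of two replicate wells at 20 µM, limit read from the data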;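 note: temperature-sensitive tim23-1 mutant grown at 25 °C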
Numbers stand for hits; i = inactive; nt = no result shown. Only some compounds are listed: those with a hit (about 4.6% of all), similar ones and a draw of the others.

SMILES | TIM10 inh | tim23-1 inh | NALP3 yeast inh | tim10-1 inh | SKKanGAS inh | PfHsp90 yeast 2 | tim23-1 confirm
CC1(C)CC(=O)C(N=Nc2ccc3ncsc3c2)=C(O)C1 | i | 60 | i | i | i | i | i
Cc1c2ccccc2nc2ccccc12 | i | 70 | i | i | i | i | 63
CCCc1ccc(S(=O)(=O)N/N=C(/C)c2ccc3c(c2)OCO3)cc1 | i | 53 | i | i | i | i | 48
O=C1NN=C(c2ccc(Br)cc2)CC1c1ccc(Cl)cc1 (stereo not given) | i | 60 | i | i | nt | i | 72
Cc1ccc2oc(C(Cl)(Cl)Cl)cc(=O)c2c1 | i | 75 | i | i | i | nt | 76
CCN(CC)c1nc(N)nc(N(c2ccccc2)c2ccccc2)n1 | i | 57 | i | i | i | i | 50
CCc1ccc2nc(N(CCCN(C)C)C(=O)c3ccc(S(=O)(=O)N4CCc5ccccc5C4)cc3)sc2c1 | i | i | i | i | i | nt | nt
CC(=O)Oc1ccc(N2C(=O)c3cccc4c([N+](=O)[O-])ccc(c34)C2=O)cc1 | i | 67 | i | i | i | i | 57
Cc1ccc2c(Cl)c(C)c(N3CCCCC3)nc2n1 | i | 67 | i | i | i | i | 58
Cc1cccn2c(=O)c(/C=C(\C#N)C(=O)NCc3ccco3)c(N3CCCCCC3)nc12 | i | 53 | i | i | i | nt | 48
CS/C(N)=N/N=C/c1c(O)ccc2ccccc12 | i | 57.9 | i | i | i | i | 69.8
CCCCOC(=O)C1=C(C)NC(=O)NC1c1ccc([N+](=O)[O-])s1 (stereo not given) | i | i | i | i | i | i | nt
COc1ccc(S(=O)(=O)n2c([N+](=O)[O-])cnc2C)c(C)c1C | i | i | i | i | i | i | nt
CN(C(=O)COc1ncnc2ccccc12)C1CCCCC1 | i | i | i | i | nt | i | nt
Cc1ccc(-c2noc(CN(C(=O)c3ccc4c(c3)OCO4)C(C)C)n2)cc1 | i | i | i | i | i | i | nt
COc1ccc(NC(=O)CN2C(=O)NC(C)(C3CC3)C2=O)c(OC)c1 (stereo not given) | i | i | i | i | nt | i | nt
CC(C)(C)c1ccc(NC(=O)c2ccsc2)cc1 | i | 56 | i | i | i | nt | 48
O=C1NC[C@H](Cc2ccccc2)N(C[C@H]2CCCN2C[C@H](Cc2ccc(O)cc2)N2C[C@H](Cc3ccc(O)cc3)N(CC3CCCCCC3)C(=O)C2=O)C1=O | nt | nt | nt | nt | nt | i | nt
CCCCn1c(N)c(N(CCC(C)C)C(=O)c2ccc3c(c2)OCO3)c(=O)[nH]c1=O | i | 62.1 | i | i | i | i | 58.3
Cc1ccc(C(=O)NC2=NCCS2)cc1Cl | i | 55 | i | i | i | i | 47
CCCCCCc1ccc(-c2ncc(N)cn2)cc1 | i | 53 | i | i | i | i | 41
Cc1ccc(CC(=O)O/N=C(\N)c2ccccn2)cc1 | i | i | i | i | i | i | nt
COc1ccc2c(ccn2S(=O)(=O)c2ccccc2)c1 | i | i | i | i | i | i | nt
COc1ccc(-c2nc3ccccc3c(=O)n2O)cc1 | i | 58 | i | i | i | i | 52
O=S(=O)(Nc1ccc(-c2csc(-c3ccccc3)n2)cc1)c1ccccc1 | i | 50.0 | i | i | i | i | i
SMILES | TIM10 inh | tim23-1 inh | NALP3 yeast inh | tim10-1 inh | SKKanGAS inh | PfHsp90 yeast 2 | tim23-1 confirm
O=c1oc(-c2ccccc2[N+](=O)[O-])nc2ccccc12 | i | 55.5 | i | i | i | i | 50.5
Nc1ccccc1C(=O)NNC1=C(C(=O)C(F)(F)F)CCC1 | i | i | i | i | i | i | nt
O=C(NCc1csc(-c2cccs2)n1)Nc1cccc(Cl)c1 | i | 52.6 | i | i | i | i | 63.7
CC1CCCC(NS(=O)(=O)c2cc(Br)cnc2N)C1C (stereo not given) | i | 55 | i | i | i | i | 45
Cc1oc2cc(O)cc(O)c2c(=O)c1-c1ccc2c(c1)OCCCO2 | i | 65.3 | i | i | i | i | 53.0
CCC(NC(=O)NC1CCCCC1)c1ccccc1 (stereo not given) | i | i | i | i | i | i | nt
COc1ccc(-n2nc([N+](=O)[O-])c(=NCCC3=CCCCC3)n2O)cc1 | i | i | i | i | i | i | nt
COc1cccc(C(=O)N=c2sc3cc(S(C)(=O)=O)ccc3n2C)c1 | i | i | i | i | i | i | nt
Cc1ccc(C(C)C)c2c1C(c1ccc3c(c1)OCO3)CC(=O)O2 (stereo not given) | i | 60.0 | nt | i | nt | i | 38.9
COC(=O)CCN(Cc1cc(OC)ccc1OC)S(=O)(=O)c1ccccc1Br | i | 54 | nt | i | nt | i | i
CC(=O)c1c(C)nn(CC(=O)NC2CCCN(Cc3ccc(CC(C)C)cc3)C2)c1C (stereo not given) | i | i | i | i | i | i | nt
O=C(O)c1ccc(N/N=C/c2cc3cc4c(cc3nc2Cl)OCCO4)cc1 | i | i | i | i | i | i | nt
Cc1ccc(O)c(CNc2cnc3ccccc3c2)c1 | i | 57 | i | i | i | i | 42
O=C1C(=O)N(C/C=C/c2ccccc2)c2ccccc21 | i | 75.8 | i | i | i | i | i
COc1ccccc1C(=O)Nc1cc(-c2ccc(C)cc2)no1 | i | 55.4 | i | i | i | i | 46.9
C=CCN1C(=O)c2ccc(C(=O)N(C)CC(=O)Nc3ccccc3Br)cc2C1=O | i | i | i | i | i | i | nt
Cc1cc(C)n(-c2nc(NCC(C)O)c3c4c(sc3n2)CCCC4)n1 (stereo not given) | i | i | i | i | i | i | nt
CCOC(=O)c1ccc(NC(=O)CSc2nc(=O)n3cccc(C)c3n2)cc1 | i | 52 | i | i | i | nt | 50
Cc1ccc2cc(C=O)c(Cl)nc2c1 | i | 50 | i | i | i | i | 48
Cc1ccc(NC(=O)c2ccc3nsnc3c2)c(Cl)c1 | i | i | i | i | i | i | nt
O=c1[nH]nc(SC2CCCCC2)c(=O)[nH]1 | nt | nt | nt | nt | nt | i | nt
Cc1ccccc1NC(=O)CCS(=O)(=O)c1ccc(Br)s1 | i | i | i | i | i | i | nt
Cn1c2ccccc2c(=O)c2c(=O)n(C3CCCCC3)c(-c3ccco3)nc21 | i | 51 | i | i | i | i | 49
COc1ccc(C(=O)N/N=C/c2ccc3cccc(O)c3n2)cc1 | i | 53 | i | i | i | i | 54
O=C(Nc1ccccc1N(C(=O)c1ccco1)S(=O)(=O)c1cccs1)c1ccco1 | i | 54 | i | i | i | i | 38
CCOCCn1c(=NC(=O)CSCC(=O)N2CCOCC2)sc2cc(OC)ccc21 | i | i | i | i | i | i | nt
Fc1ccc(CSc2nnc(-c3cccnc3)n2Cc2ccco2)cc1 | i | i | i | i | i | nt | nt

Assay outcomes as filed in PubChem.
